Laboratory results taken from PubChem BioAssay (Tox21).
Records with an inconclusive call do not appear. A call without a number means that no potency is given here. The source made the active and inactive calls. Calls follow the shape of the full dose curve.

experiment: qHTS assay to identify small molecule agonists of the AP-1 signaling pathway - cell viability counter screen (AID 1159525); settings: ME-180 (cervical carcinoma) AP-1-bla cells viability, ATP luminescence, 5 h; series mostly up to 76.8 µM; viability change, negative = cytotoxic: at the top concentration; also: nearly all actives have a fitted effect of over 55% in size
Text: National Center for Advancing Translational Sciences [NCATS]
NIH Chemical Genomics Center [NCGC]
U.S. Environmental Protection Agency [EPA]
National Institutes of Environmental Health Sciences [NIEHS]
National Toxicology Program [NTP]
U.S. Food and Drug Administration [FDA]
Activator protein-1 (AP-1), a transcription factor, plays an important role in tumor genesis by regulating genes involved in cell proliferation, differentiation, apoptosis, and angiogenesis. AP-1 activity is induced by a complex network of signaling pathways that involves extracellular signals, such as growth factors. The AP-1 protein complex formed from c-Fos and c-Jun binding to the AP-1 response element results in transcriptional activation of genes containing such elements within their promoter.
Low molecular weight molecules have been discovered and developed to modulate various components of these signaling pathways, for example, MAP kinase inhibitors. However, many points of pathway modulation remain untested due to the lack of chemical probes making this signaling locus of general interest.
Using a beta-lactamase reporter-gene under control of the AP-1 response element, a cell-based assay [CellSensor(TM) AP-1-bla ME-180 developed by Invitrogen Corp.] was used to measure EGF-induced signaling. The Tox21 10K library compounds were measured for their ability to positively modulate the action of EC50 EGF on reporter gene activity. Compounds were screened in a 15-pt titration series in 1536-well format. The cytotoxicity of the Tox21 compound library against this cell line was tested in parallel by measuring the intra cellular ATP content in the same wells.
Tox21 Assay Protocol Summary:
2500 cells/5uL in Opti-MEM medium containing 0.5% dialyzed FBS, 0.1 mM NEAA, 1 mM sodium pyruvate and 10 mM HEPES was dispensed into 1536-well black wall/clear bottom plates using a Multidrop dispenser and cells were cultured at 37 degrees Celsius overnight. Next day 23 nL of compounds dissolved in DMSO, positive controls or DMSO were delivered to each well using a pin tool. The plates were incubated at 37 degrees Celsius for 5 hours. 1 uL of LiveBLAzerTM B/G FRET substrate (Solution A+B+C+D) was added to each well using a Flying Reagent Dispenser. After incubated at room temperature for 2.5 hours the plates were measured on an EnVision plate reader at Excitation 405nm, Emission1=460nm and Emission 2=530nm. The %Activity was determined from the ratio of 460nm/530nm.
After the plates were read for Beta-Lactamase assay on Envision; 3 ul Cell Titer Glo (Promega) was added to measure the cytotoxicity and the plates were then incubated at RT in dark for 30 min. The luminescence was read on ViewLux (Perkin Elmer, Shelton, CT) using 6 sec exposure. ViewLux data was expressed as relative luminescence units.
For primary data analysis, raw plate reads for each titration point were first normalized relative to […] EGF control (100%) and DMSO only wells (basal, 0%).
For primary data analysis for viability assay, raw plate reads for each titration point were first normalized Tetra n-octyl ammonium bromide control (-100%) and DMSO (control, 100%).

Structure (SMILES)	Potency	viability change, negative = cytotoxic
Cc1ccccc1Cl	inactive	
CC(C)c1ccc(C(C)C)cc1	inactive	
COc1ccc2cc3[n+](cc2c1OC)CCc1cc2c(cc1-3)OCO2		8.61% (inactive)
Cc1nnc(NS(=O)(=O)c2ccc(N)cc2)s1	inactive	
O=C(NCC1CCCCN1)c1cc(OCC(F)(F)F)ccc1OCC(F)(F)F (stereo not given)	inactive	
Nc1cccc(C(F)(F)F)c1	inactive	
O=C1CCCCCCCCCCC1	inactive	
Cc1cc(C)cc(O)c1	inactive	
Cc1cc(C)c(O)c(C)c1	inactive	
CC(CN1c2ccccc2Sc2ccccc21)N(C)C (stereo not given)	inactive	
C=C1C[C@]23C[C@@]1(O)CC[C@H]2[C@@]12C=C[C@H](O)[C@@](C)(C(=O)O1)[C@H]2[C@@H]3C(=O)O	inactive	
CS(=O)(=O)c1ccc(Cl)cc1	inactive	
COCN(COC)c1nc(N(COC)COC)nc(N(COC)COC)n1	inactive	
CO[Si](CCCNCCN)(OC)OC	inactive	
Cc1cccc(C)c1[N+](=O)[O-]	inactive	
NC(=O)c1ncn([C@@H]2O[C@H](CO)[C@@H](O)[C@H]2O)n1	inactive	
CC(=O)OC[C@H]1O[C@@](COC(C)=O)(O[C@H]2O[C@H](COC(C)=O)[C@@H](OC(C)=O)[C@H](OC(C)=O)[C@H]2OC(C)=O)[C@@H](OC(C)=O)[C@@H]1OC(C)=O	inactive	
CCc1cccc(CC)c1N	inactive	
C=C(C)CC(C)(C)C	inactive	
CCCCCCCCC(=O)O	inactive	

Structure (SMILES)	Potency	viability change, negative = cytotoxic
COc1cc(NC(=O)CC(C)=O)c(OC)cc1Cl	inactive	
COC(=O)OC	inactive	
CC(C)=CCC/C(C)=C/C=O	inactive	
Cc1ccc([N+](=O)[O-])cc1N	inactive	
CC(=O)CC(=O)N(C)C	inactive	
CCn1cc(C(=O)O)c(=O)c2cc3c(cc21)OCO3	inactive	
c1cnc2c(c1)ccc1cccnc12	inactive	
Cc1ccc(C(C)C)cc1	inactive	
Oc1ccc(Cc2ccccc2O)cc1	inactive	
CN1CCCC1=O	inactive	
CCCCCCCCCCCC(=O)N(C)CC(=O)O	inactive	
CCOC(=O)c1ccc(O)cc1	inactive	
CCCCCCCCO	inactive	
O=[N+]([O-])c1cc(C(F)(F)F)ccc1Cl	inactive	
CC(C)(CO)CO	inactive	
C=CC(=O)NCOCCCC	inactive	
OCC(CO)(CO)CO	inactive	
CC1(C)C(=O)N(Cl)C(=O)N1Cl	inactive	
CC(=O)C(C)C	inactive	
Cc1cc(CC(=O)O)n(C)c1C(=O)c1ccc(Cl)cc1	inactive	
